Measured values: PubChem BioAssay AID1211 (NMMLSC, 2008)
Active and inactive are the calls of the source. No rule for the calls is given here.

target: Estrogen receptor (Homo sapiens) (UniProt P03372); test: displacement of fluorescent estrogen from ERalpha – cell-based, Cos7 ERalpha-GFP, flow cytometry, primary screen (AID 1211); conditions: fluorescent ligand competition, at 10 µM, stronger effect = higher value;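 also: 0% = DMSO vehicle wells and 100% = no E2-Alexa633 signal left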
Sequence (P03372 whole entry, looked up): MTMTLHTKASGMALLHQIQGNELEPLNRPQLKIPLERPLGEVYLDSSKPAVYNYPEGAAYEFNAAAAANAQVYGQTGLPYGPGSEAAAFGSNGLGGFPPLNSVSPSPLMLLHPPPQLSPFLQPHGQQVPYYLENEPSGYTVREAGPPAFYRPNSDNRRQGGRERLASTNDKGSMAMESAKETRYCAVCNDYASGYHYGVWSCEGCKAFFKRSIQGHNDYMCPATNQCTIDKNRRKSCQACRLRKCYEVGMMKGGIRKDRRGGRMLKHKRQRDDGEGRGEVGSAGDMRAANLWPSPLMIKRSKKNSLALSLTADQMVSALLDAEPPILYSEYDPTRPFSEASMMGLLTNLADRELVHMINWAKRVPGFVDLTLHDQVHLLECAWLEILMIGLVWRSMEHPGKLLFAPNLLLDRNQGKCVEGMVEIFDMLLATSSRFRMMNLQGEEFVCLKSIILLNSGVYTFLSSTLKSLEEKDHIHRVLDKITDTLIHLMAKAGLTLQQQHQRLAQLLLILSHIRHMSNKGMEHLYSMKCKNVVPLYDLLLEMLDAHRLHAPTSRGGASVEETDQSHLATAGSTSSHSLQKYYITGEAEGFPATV

**Q.** Which inhibition of ligand binding does the source give for `CCSc1nnc(NC(=O)C2Cc3ccccc3CN2C(=O)c2ccco2)s1` (centres undefined) here?
**A.** 26% (inactive)

**Q.** How did the inhibition of ligand binding turn out when `O=C(c1cc2c(s1)CCC2)N1CCN(c2ccccc2)CC1` was run?
**A.** 16% (active)

**Q.** With `O=S(=O)(NCCc1csc(-c2cccnc2)n1)c1ccc(Cl)s1` as the compound, how does the inhibition of ligand binding read?
**A.** 72% (active)

**Q.** Which inhibition of ligand binding does the source give for `COc1cc(C=C(c2nc3ccccc3s2)c2nc3ccccc3s2)ccc1O` here?
**A.** 31% (inactive)

**Q.** For `CC(O)C1CCC2C3CC[C@H]4CC(O)CCC4(C)C3CC3(OCCO3)C12C` (some centres undefined), which inhibition of ligand binding is on record?
**A.** 33% (inactive)

**Q.** `COc1ccc(Cn2c(=O)[nH]c3cc(C(=O)NCc4ccc5c(c4)OCO5)ccc3c2=O)cc1` was tested. Which inhibition of ligand binding did it give?
**A.** 23% (inactive)

**Q.** Which inhibition of ligand binding does the source give for `N=C1C(c2nc3ccccc3[nH]2)=C(O)CN1c1ccc(CC(=O)O)cc1` here?
**A.** 45% (active)

**Q.** With `COc1ccc(OC)c(NC(=O)CSc2nc3ccccc3c3nc4ccccc4n23)c1` as the compound, how does the inhibition of ligand binding read?
**A.** 26% (inactive)

**Q.** `COc1ccc(C2CC(c3c(-c4ccccc4)c4cc(Cl)ccc4[nH]c3=O)=NN2S(C)(=O)=O)cc1OC` (centres undefined) was tested. Which inhibition of ligand binding did it give?
**A.** 29% (inactive)

**Q.** For `Nc1ccc2nc(-c3ccc(Cl)cc3)[nH]c2c1`, which inhibition of ligand binding is on record?
**A.** 41% (inactive)

**Q.** For `CCc1oc2ccccc2c1C(=O)c1cc(Br)c(O)c(Br)c1`, which inhibition of ligand binding is on record?
**A.** 0% (inactive)

**Q.** How did the inhibition of ligand binding turn out when `O=C(CSc1nnc(-c2ccc(OC(F)F)cc2)o1)NC(=O)NCc1ccco1` was run?
**A.** 34% (inactive)

**Q.** For `Cc1cccc(N2CCN(C(=O)c3cc4c(=O)n(C)c5ccccc5c4n3C)CC2)c1C`, which inhibition of ligand binding is on record?
**A.** 55% (inactive)

**Q.** How did the inhibition of ligand binding turn out when `Cc1cc(O)ccc1C1(c2ccc(O)cc2C)OC(=O)c2ccccc21` was run?
**A.** 28% (inactive)

**Q.** Which inhibition of ligand binding does the source give for `O=C(COC(=O)c1ccccc1)NCc1ccco1` here?
**A.** 29% (inactive)

**Q.** `CC(C)(C)NC(=O)c1ccc2c(c1)C1C3CCC(C3)C1C(c1ccccc1)N2` (centres undefined) was tested. Which inhibition of ligand binding did it give?
**A.** 70% (active)

**Q.** `O=C(Nc1ccc(N2CCCC2)cc1)C(c1ccccc1)c1ccccc1` was tested. Which inhibition of ligand binding did it give?
**A.** 63% (inactive)

**Q.** How did the inhibition of ligand binding turn out when `O=C(Nc1ccc2c(c1)nc1n2CCSC1)c1ccco1` was run?
**A.** 20% (inactive)

**Q.** `CC(C)CN(C(=O)COC(=O)c1cc2c(s1)CCC2)C1CCS(=O)(=O)C1` (centres undefined) was tested. Which inhibition of ligand binding did it give?
**A.** 47% (inactive)

**Q.** `CC(C)(C)c1nnc2sc(SC/C(O)=C(\C#N)c3nc4ccccc4[nH]3)nn2c1=O` was tested. Which inhibition of ligand binding did it give?
**A.** 20% (inactive)

**Q.** For `CCOc1cc(C2CC(=O)c3c(ccc4ccccc34)N2)ccc1O` (centres undefined), which inhibition of ligand binding is on record?
**A.** 32% (inactive)

**Q.** With `CCCCn1c(NC(=O)CC)c(C#N)c2nc3ccccc3nc21` as the compound, how does the inhibition of ligand binding read?
**A.** 35% (inactive)

**Q.** Which inhibition of ligand binding does the source give for `O=S(=O)(NCc1csc(-c2cccnc2)n1)c1cccs1` here?
**A.** 22% (inactive)

**Q.** With `Cc1oc2c(C)c(O)ccc2c(=O)c1-c1ccc2ccccc2n1` as the compound, how does the inhibition of ligand binding read?
**A.** 20% (active)

**Q.** For `CCc1ccc(NC(=O)c2noc3c2CCC3)cc1`, which inhibition of ligand binding is on record?
**A.** 2% (inactive)

**Q.** With `CCOC(=O)CSc1nn(C)c(=S)s1` as the compound, how does the inhibition of ligand binding read?
**A.** 52% (inactive)

**Q.** Which inhibition of ligand binding does the source give for `COc1ccc(-c2nc3ccc([N+](=O)[O-])cc3o2)cc1` here?
**A.** 28% (inactive)

**Q.** For `CCOc1ccccc1-n1nnnc1SCC(=O)NC(=O)NCc1ccco1`, which inhibition of ligand binding is on record?
**A.** 5% (inactive)

**Q.** `CCc1ccc(Nc2cc(C(=O)NCCCN3CCOCC3)c3ccccc3n2)cc1` was tested. Which inhibition of ligand binding did it give?
**A.** 25% (inactive)

**Q.** `CCOc1ccc2nc(NC(=O)CCC(=O)c3cccs3)sc2c1` was tested. Which inhibition of ligand binding did it give?
**A.** 13% (inactive)

**Q.** With `Cc1ccc(Cn2c(NC(=O)c3ccco3)nc3ccccc32)cc1` as the compound, how does the inhibition of ligand binding read?
**A.** 29% (inactive)

**Q.** Which inhibition of ligand binding does the source give for `Cc1cccn2c(=O)c3cc(C(=O)O)n(C)c3nc12` here?
**A.** 33% (inactive)

**Q.** For `C1CCC(c2nn3c(-c4n[nH]c5c4CCC5)nnc3s2)CC1`, which inhibition of ligand binding is on record?
**A.** 20% (inactive)

**Q.** How did the inhibition of ligand binding turn out when `Cc1nc2cc(-c3ccsc3-n3c(C)ccc3C)[nH]n2c(=O)c1Cl` was run?
**A.** 30% (inactive)

**Q.** Which inhibition of ligand binding does the source give for `CCOc1[nH]c(/N=C/c2ccco2)c(C#N)c1C#N` here?
**A.** 21% (inactive)

**Q.** `CCOC(=O)CN1C(c2ccc(O)cc2)Nc2ccc(Br)cc2C1c1ccccc1` (centres undefined) was tested. Which inhibition of ligand binding did it give?
**A.** 24% (inactive)

**Q.** For `Cc1cc(C(=O)Nc2sc3c(c2C#N)CCC3)no1`, which inhibition of ligand binding is on record?
**A.** 46% (active)

**Q.** `CCc1ccc2[nH]c(=O)c(C3C(C#N)=C(N)Oc4c3ccc3cccnc43)cc2c1` (centres undefined) was tested. Which inhibition of ligand binding did it give?
**A.** 30% (inactive)

**Q.** With `COc1ccc(CNC(=O)c2cc(-c3cccs3)on2)cc1` as the compound, how does the inhibition of ligand binding read?
**A.** 40% (active)
